{"source": "PubChem BioAssay (Tox21)", "note": "Values without a mark were called inactive. The call rests on the fitted dose curve; in most records, active means well fitted cell-killing curve with a large enough effect in the repeat runs; inconclusive means weak or mixed curves, or effect the other way; inactive means flat fitted curve, though single readings scatter. On the % scale 0 is the no-effect control and ±100 the full control effect.", "data": [{"experiment": "qHTS assay to identify small molecule HDAC inhibitors - cell viability counter screen (AID 1259365); further: nearly all actives have a fitted effect of over 50% in size", "settings": "HCT-116 viability, CellTiter-Glo ATP luminescence, 2 h; series mostly up to 92.4 µM; activity change, negative = cytotoxicity: at the top concentration", "text": "U.S. Tox21 Program National Center for Advancing Translational Sciences [NCATS] NIH Chemical Genomics Center [NCGC] U.S. Environmental Protection Agency [EPA] National Institutes of Environmental Health Sciences [NIEHS] National Toxicology Program [NTP] U.S. Food and Drug Administration [FDA] Tox21 Assay Overview: Histone deacetylases (HDACs) are a group of epigenetic enzymes that regulate gene expression by histone deacetylation. HDACs are capable of introducing epigenetic modifications and such aberrations contribute to the onset and progression of several human diseases, thus making HDACs a popular therapeutic target. For identifying endogenous class I/II HDAC inhibitors a homogenous, luminogenic HDAC I/II cell based assay was used to measure the relative activity of class I and II HDACs from cells. Wild type HCT-116 cells were used to screen Tox21 compound libraries for identifying class I/II HDAC inhibitors.\nTox21 Assay Protocol Summary: HCT-116 cells were dispensed at 1,500 per well in 5uL of culture medium into white solid bottom 1536-well plates (Greiner Bio-One, Monroe, NC) using a Multidrop Combi (Thermo Scientific, Waltham, MA) dispenser. The assay plates were incubated at 37 C and 5% CO2 for an overnight, and then 23nL of compounds dissolved in DMSO and positive control were transferred using a Pintool station (Wako, San Diego, CA). The assay plates were incubated at 37C and 5% CO2 for 2hr. After compound treatment, 4uL of CellTiter-Glo reagent (Promega Corporation, Madison, WI) was added to each well of the assay plates using Flying Reagent Dispenser (FRD, Aurora Discovery, San Diego, CA) and incubated the assay plates at room temperature for 30min. The luminescence signal was quantified using a ViewLux plate reader (Perkin Elmer, Shelton, CT).", "values": [{"smiles": "Cc1cc(CC(=O)O)c(C)n1-c1ccc(Cl)cc1", "activity change, negative = cytotoxicity": "-3.35% [at 42.5 µM]"}, {"smiles": "Cc1c(Cn2ccnc2)c2ccccc2n1CCC(=O)O", "activity change, negative = cytotoxicity": "3.12% [at 42.5 µM]"}, {"smiles": "COCCOCCOCCOCCOC", "activity change, negative = cytotoxicity": "-1.62%"}, {"smiles": "Cl/C(=C\\n1cncn1)c1ccc(Cl)cc1Cl", "activity change, negative = cytotoxicity": "1.18% [at 42.5 µM]"}, {"smiles": "CCCCCCc1ccc(N)cc1", "activity change, negative = cytotoxicity": "-9.78%"}, {"smiles": "CC(=O)OC/C=C/c1ccccc1", "activity change, negative = cytotoxicity": "-0.483%"}, {"smiles": "COc1ccc2[nH]c(S(=O)Cc3ncc(C)c(OC)c3C)nc2n1", "note": "(stereo not given)", "activity change, negative = cytotoxicity": "-0.371% [at 42.5 µM]"}, {"smiles": "O=C(O)Cc1cc(I)c(Oc2ccc(O)c(I)c2)c(I)c1", "activity change, negative = cytotoxicity": "4.09%"}, {"smiles": "CN1CCC(=C2c3ccccc3C=Cc3ccccc32)CC1", "activity change, negative = cytotoxicity": "-8.25% [at 42.5 µM]"}, {"smiles": "O=S(=O)(O)c1ccc(O)c2ncccc12", "activity change, negative = cytotoxicity": "1.56%"}, {"smiles": "CN(C)C/C=C(/c1ccc(Br)cc1)c1cccnc1", "activity change, negative = cytotoxicity": "1.52% [at 42.5 µM]"}, {"smiles": "CC(CN)CCCN", "note": "(stereo not given)", "activity change, negative = cytotoxicity": "3.24%"}, {"smiles": "CC(=O)CC(=O)c1ccccc1", "activity change, negative = cytotoxicity": "0.683%"}, {"smiles": "CCC(C)N(C)C(=O)c1cc2ccccc2c(-c2ccccc2Cl)n1", "note": "(stereo not given)", "activity change, negative = cytotoxicity": "0.669% [at 42.5 µM]"}, {"smiles": "CN1CCC[C@@H]1c1cccnc1", "activity change, negative = cytotoxicity": "-5.84% [at 42.5 µM]"}, {"smiles": "O=C1Nc2cc(Cl)ccc2Oc2ccccc21", "activity change, negative = cytotoxicity": "-0.935% [at 42.5 µM]"}, {"smiles": "CC(C)NCC(O)COc1ccc(CC(N)=O)cc1", "note": "(stereo not given)", "activity change, negative = cytotoxicity": "-6.07%"}, {"smiles": "N#CCc1cccc(C(F)(F)F)c1", "activity change, negative = cytotoxicity": "2.58%"}, {"smiles": "Cc1ncsc1CCO", "activity change, negative = cytotoxicity": "-0.269%"}, {"smiles": "CCCCCOC(=O)c1ccc(O)cc1", "activity change, negative = cytotoxicity": "-14.3%"}, {"smiles": "C1CCC2OC2C1", "note": "(stereo not given)", "activity change, negative = cytotoxicity": "1.7%"}, {"smiles": "C#CCOC(=O)[C@@H](C)Oc1ccc(Oc2ncc(Cl)cc2F)cc1", "activity change, negative = cytotoxicity": "0.227%"}, {"smiles": "CCOC(=O)CC(=O)c1cc(F)c(Cl)nc1Cl", "activity change, negative = cytotoxicity": "1.23%"}, {"smiles": "Cc1cc(NC(=O)C(=O)O)cc(C)c1Oc1ccc(O)c2c1CCC2", "activity change, negative = cytotoxicity": "-0.426%"}, {"smiles": "COC(Cc1ccccc1)OC", "activity change, negative = cytotoxicity": "-0.626%"}, {"smiles": "NC(=S)N/N=C/c1cccnc1", "activity change, negative = cytotoxicity": "0.319% [at 42.5 µM]"}, {"smiles": "CCN(CC)CCc1nc(-c2ccccc2)no1", "activity change, negative = cytotoxicity": "6.27% [at 42.5 µM]"}, {"smiles": "Nc1nc(N)c2nc(CNc3ccc(C(=O)N[C@@H](CCC(=O)O)C(=O)O)cc3)cnc2n1", "activity change, negative = cytotoxicity": "-14%"}, {"smiles": "C[Si](C)O[Si](C)(C)O[Si](C)(C)O[Si](C)C", "activity change, negative = cytotoxicity": "2.28%"}, {"smiles": "CC(O)C1CCCCC1", "note": "(stereo not given)", "activity change, negative = cytotoxicity": "0.805%"}, {"smiles": "NC1CCN(c2nc3c(cc2F)c(=O)c(C(=O)O)cn3-c2ccc(F)cc2F)C1", "note": "(stereo not given)", "activity change, negative = cytotoxicity": "4.63% [at 42.5 µM]"}, {"smiles": "OCCC1CCCCN1", "note": "(stereo not given)", "activity change, negative = cytotoxicity": "1.2%"}, {"smiles": "CCOC(=O)CC(C)C", "activity change, negative = cytotoxicity": "0.108%"}, {"smiles": "Nc1nc(CC(=O)O)cs1", "activity change, negative = cytotoxicity": "-1.07%"}, {"smiles": "O=C(O)Cn1c(C(=O)Nc2nc(-c3ccccc3Cl)cs2)cc2ccccc21", "activity change, negative = cytotoxicity": "-0.191% [at 42.5 µM]"}, {"smiles": "O=C1[C@H](CC[C@H](O)c2ccc(F)cc2)[C@@H](c2ccc(O)cc2)N1c1ccc(F)cc1", "activity change, negative = cytotoxicity": "0.972% [at 42.5 µM]"}, {"smiles": "CCCC[C@H]1CN(CC2CCOCC2)C(=O)OC12CCN(C1(C)CCN(C(=O)c3c(C)ncnc3C)CC1)CC2", "activity change, negative = cytotoxicity": "-0.571%"}, {"smiles": "C[C@@H](C1=C(CCN(C)C)Cc2ccccc21)c1ccccn1", "activity change, negative = cytotoxicity": "-2.99% [at 42.5 µM]"}, {"smiles": "CN1CCN(C2=Nc3ccccc3Sc3ccc(Cl)cc32)CC1", "activity change, negative = cytotoxicity": "-0.29% [at 42.5 µM]"}, {"smiles": "CCCCC(CC)(CO)CO", "activity change, negative = cytotoxicity": "-2.37%"}]}]}
